# Compound activity (PubChem BioAssay)
# CBX7 AlphaScr: blocks human CBX7 binding to H3K27me3 peptide. O95931. AlphaScreen His6-CBX7 / biotin-H3K27me3 peptide binding; stronger effect = lower value. AID 1224903. normalised signal (fraction of DMSO) (no concentration beside the values). 66,000 compounds, 1.1% hits; in the data active = normalised signal below about 0.5
# Target sequence (O95931 whole entry, looked up): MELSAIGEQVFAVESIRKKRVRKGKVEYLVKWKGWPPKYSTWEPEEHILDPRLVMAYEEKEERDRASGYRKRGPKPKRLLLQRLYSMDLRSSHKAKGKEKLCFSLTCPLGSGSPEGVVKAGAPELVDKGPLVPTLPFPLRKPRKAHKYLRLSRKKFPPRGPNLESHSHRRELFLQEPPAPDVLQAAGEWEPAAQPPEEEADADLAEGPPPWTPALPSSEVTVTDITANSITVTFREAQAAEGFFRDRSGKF
# * marks the source's active call; other numbers are inactive results; ! = not active in a repeat. Shown is part of a subset that was picked to be rich in hits.
SMILES,CBX7 AlphaScr
CCCCOC(=O)c1ccc2c(c1)C(=O)N(c1cccc(N)c1)C2=O,0.91
COc1cccc(-c2nc(-c3cccc(C)c3)no2)c1OC,1.2
Cc1ccc(Nc2nc(-c3c(C)nc4sccn34)cs2)cc1,0.68
Cc1ccc2nc(-c3ccc(NC(=O)c4cccc(OCCC(C)C)c4)cc3)sc2c1,1
COc1ccc(Cl)cc1S(=O)(=O)NCCc1c(C)[nH]c2ccc(C)cc12,0.48*
COc1ccccc1-c1nnc(NC(=O)c2ccc(S(=O)(=O)N3CCCC3)cc2)o1,0.62
CN(C)CC(=O)N1c2ccccc2CCc2ccc(NC(N)=O)cc21,1
COc1ccc(OC)c(NC(=O)c2c(NCc3ccc(OC)c(OC)c3)sc3c2CCC3)c1,0.71
COc1ccc(OCc2nc(C#N)c(N3CCCC3)o2)cc1,0.86
CCCN(CCC)S(=O)(=O)c1ccc(C(=O)Nc2nnc(-c3cccs3)o2)cc1,0.93
C=CCc1ccccc1OCC(O)CN1CCN(c2ccccc2)CC1 (stereo not given),0.76
O=C(Nc1nnc(-c2ccccc2Cl)o1)c1ccc(S(=O)(=O)N2CCCC2)cc1,0.89
COc1ccc(CNc2nc3ccccc3c3nc(-c4ccccc4)nn23)cc1,1.1
CCOc1ccc2nc(N3CCC(C(=O)N4CCCC4)CC3)sc2c1,0.99
Cc1nnc(NC(=O)c2ccc(S(=O)(=O)N(C)c3ccccc3)cc2)o1,0.78
COc1cc(C(=O)NCc2nnc(SCC(=O)Nc3ccc(Cl)cc3)o2)cc(OC)c1OC,0.95
Cc1ccc(SCc2cn3ccccc3n2)cc1,0.74
CCOc1ccc(-c2nc3c(C(=O)OC)c[nH]n3c2NC2CCCCC2)cc1OC,0.7
CCc1ccc(-c2nc(CSCC(=O)NC3CCCCCC3)c(C)o2)cc1,0.4*
COCc1nnc(NC(=O)c2ccc(S(=O)(=O)N(CC(C)C)CC(C)C)cc2)o1,0.081*
CC(NC(=O)c1ccc2c(c1)N(Cc1ccc(F)cc1)CCS2)c1ccccc1 (stereo not given),0.9
COc1cccc(Nc2nc(-c3ccccc3F)nc3ccccc23)c1,0.33*
CCc1ccc(-c2nc(CN3CCC(C(=O)NCCc4ccc(C)cc4)CC3)c(C)o2)cc1,0.86
COc1ccc(-n2cnc3cc(C(=O)NCC4CCCO4)ccc32)cc1 (stereo not given),0.97
COc1cccc(-c2nc(CS(=O)(=O)CC(=O)NCC(C)c3ccccc3)c(C)o2)c1 (stereo not given),0.99
SMILES,CBX7 AlphaScr
Cc1nn(CC(O)Cn2c(C)c(C)c3ccccc32)c(C)c1Br (stereo not given),0.44*
COc1ccc(NC(=O)C2CCCN(S(=O)(=O)c3cccs3)C2)cc1Cl (stereo not given),0.94
Cc1ccc2c(c1)Oc1cc([N+](=O)[O-])cc(Oc3ccccc3C)c1C(=O)N2,0.049*
Cc1ccc(CNC(=O)c2cnn3c(C)c(Cc4cc(C)ccc4C)c(C)nc23)cc1,0.96
Cc1ccc2nc(-c3ccccn3)c(Nc3ccc4c(c3)OCO4)n2c1,0.03*
O=C1C2=C(Nc3ccccc3SC2c2ccco2)c2ccccc21 (stereo not given),0.39*
COc1ccc(NC(=O)CSc2nc3nc(C)c(Cc4ccccc4C)c(C)n3n2)cc1OC,0.77
Cc1ccc(Nc2nc(-c3c(C)nc4sccn34)cs2)c(C)c1,0.42*!
CNC(=O)C1CCC(=O)N1Cc1ccccc1Cl (stereo not given),1.1
CCOc1cc2c(cc1OCC)C(C1CCCCC1)NCC2 (stereo not given),1.1
O=C(Nc1nc(-c2ccccn2)cs1)c1ccc(S(=O)(=O)N2CCCCC2)cc1,0*
CCN(CCCNC(=O)Cc1cn(C)c2ccccc12)c1ccccc1,0.5*
Cc1oc(-c2cccc(F)c2)nc1CSCC(=O)NC1CCCCC1,1.2
O=C(c1ccc2c(c1)N(Cc1ccccc1Cl)C(=O)CS2)N1CCC2(CC1)OCCO2,0.94
O=C(Nc1nc(-c2ccccn2)cs1)c1ccc(N2C(=O)CCC2=O)cc1,0.071*
O=C(Nc1nc(-c2ccncc2)cs1)c1ccc(S(=O)(=O)N2CCCc3ccccc32)cc1,0.86
C=CCN(CC=C)S(=O)(=O)c1ccc(C(=O)Nc2nnc(C3CC3)o2)cc1,0.004*
Cc1oc(-c2cccc(Cl)c2)nc1CS(=O)(=O)CC(=O)NC1CCCC(C)C1C (stereo not given),1
COc1ccc(C(=O)CC2(O)C(=O)N(Cc3ccc(Cl)cc3)c3ccccc32)cc1 (stereo not given),0.77
Cc1ccc(OCC(=O)Nc2ccc(-c3nc4cc(C)cc(C)c4o3)cc2)c(C)c1,1
COc1ccc(C(=O)NCCc2c(C)[nH]c3ccc(OCc4ccccc4)cc23)cc1OC,0.52
Cc1ccn2c(-c3csc(Nc4ccccc4Cl)n3)c(C)nc2c1,0.83
CCC1CCCCN1S(=O)(=O)c1ccc(C(=O)Nc2nnc(C3CC3)o2)cc1 (stereo not given),0.75
COc1ccccc1CNC(=O)C1(NS(=O)(=O)c2cccc3cccnc23)CCCCC1,0.96
CCCCCCc1cc(-c2[nH]ncc2-c2ccc(Br)cc2)c(O)cc1OC,0.58
SMILES,CBX7 AlphaScr
O=C(NCc1ccc(F)cc1)c1ccc2c(c1)NC(=O)C1CCCN21 (stereo not given),0.96
Cc1c(-c2ccccc2)nc2ccccc2c1C(=O)NCc1ccc(Cl)cc1,1
Cc1cccc(OCc2nc(C#N)c(NCCc3ccccc3)o2)c1,0.67
Cc1ccn2c(Nc3ccc(C(C)C)cc3)c(-c3ccsc3)nc2c1,1
COc1ccc(C(=O)Nc2nc(-c3ccccc3)cs2)cc1OC,0.83
COc1cccc(N2CCN(S(=O)(=O)c3c(C)noc3C)CC2)c1,1
COc1cccc(-c2nc(-c3ccccc3)c(-c3cc([N+](=O)[O-])ccc3C)[nH]2)c1OC,0.37*
Cc1nnc(NC(=O)c2ccc(S(=O)(=O)N3CCCCC3)cc2)o1,0.021*
NC(=O)c1c(NC(=O)CN2CCCCC2)sc2c1CCCC2,0.96
CCOc1ccc(NC(=O)CSc2nccn2-c2cc(C)cc(C)c2)cc1,0.99
Cc1ccc(C(=O)CC2(O)C(=O)N(Cc3ccc(Cl)cc3)c3ccccc32)cc1 (stereo not given),0.73
CCN(CC)C(=O)c1c(-c2ccccc2Cl)noc1C,1
Clc1ccc(COc2ccccc2-c2nc(-c3ccccc3)c(-c3ccccc3)[nH]2)c(Cl)c1,0.89
CCOCCCNC(=O)CN1C(=O)CCSc2ccccc21,0.98
O=C(Nc1ccccc1C(=O)Nc1ccccc1)c1cccc(S(=O)(=O)N2CCCCCC2)c1,0.87
COc1cccc2c(S(=O)(=O)Nc3ccc(C(=O)O)cc3)ccnc12,0.12*
COc1cccc(C(=O)NCC2(c3ccccc3)CCOCC2)c1,1
O=C(c1nnc(Cc2ccc(F)cc2)o1)N1CCOCC1,0.92
c1ccc(Cc2nnc(SCc3nnc(-c4ccccc4)o3)n2-c2ccccc2)cc1,0.88
COc1ccc(NC(=O)c2cc(-c3ccccc3)nc3ccccc23)cc1,1.1
COc1ccccc1Nc1nc(-c2sc(N)nc2C)cs1,0.37*
CCOc1ccccc1CNC(=O)CCCN1C(=O)CSc2ncccc21,0.6
COc1ccc(-n2nc3c(c2NC(=O)COc2ccccc2)CSC3)cc1,1
O=C(CCCN1C(=O)c2cccnc2C1=O)NC(c1ccccc1)c1ccccc1,1.1
Clc1cccc(-c2nc(-c3ccncc3)no2)c1,1.1
